CYP2C9 inh: blocks human cytochrome P450 2C9 | 20% of 96,000 active | CYP2C9 Supersomes, luciferin-H conversion, luminescence | P11712 | inhibition, % at 5 µM;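 active means blocking of liver enzyme CYP2C9 beyond about 50% at 5 µM, limit read from the data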
Target sequence (P11712 whole entry, looked up): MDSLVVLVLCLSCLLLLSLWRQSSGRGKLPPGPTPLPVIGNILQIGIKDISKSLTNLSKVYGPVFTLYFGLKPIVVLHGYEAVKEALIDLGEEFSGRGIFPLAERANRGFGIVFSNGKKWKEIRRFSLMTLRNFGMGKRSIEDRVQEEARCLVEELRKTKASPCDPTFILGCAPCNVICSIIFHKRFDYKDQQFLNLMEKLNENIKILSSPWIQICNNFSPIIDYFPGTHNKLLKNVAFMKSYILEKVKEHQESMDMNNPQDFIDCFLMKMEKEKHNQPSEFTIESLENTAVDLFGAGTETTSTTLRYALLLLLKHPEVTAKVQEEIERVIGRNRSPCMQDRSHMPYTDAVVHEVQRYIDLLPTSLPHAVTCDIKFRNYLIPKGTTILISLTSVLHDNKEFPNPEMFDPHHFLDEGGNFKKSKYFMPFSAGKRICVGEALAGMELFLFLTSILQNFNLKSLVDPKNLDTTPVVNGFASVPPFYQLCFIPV
CYP2C9 act: CYP2C9 (human) activation; activation factor at 5 µM; 1.4% of 96,000 active; recombinant CYP2C9, luciferin-H conversion, luminescence; active compounds read high; factor 1 = untreated enzyme, 0 = blocked;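 active means activation factor of 2 or more for CYP2C9 at a 5 µM dose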;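 further: 0 = sulfaphenazole-blocked wells and 1 = vehicle-only wells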
PostGolgi yeast: growth inhibition of a yeast mutant, post-Golgi transport screen. post-Golgi transport phenotypic cell assay. inhibition, % at 10 µM. 0.9% of 98,000 active. AID 739;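 further: yeast cells grown in 1536-well plates; yeast grown about 18 h at 30C before absorbance read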
PostGolgi ctrl: inhibits growth of the yeast control strain; efflux-deficient yeast background strain, growth absorbance A615, 16 h; inhibition, % at 10 µM; 5% of 98,000 active; AID 738
CYP2C19 inhib: blocks human cytochrome P450 2C19. 21% of 96,000 active. inhibition, % at 5 µM. AID 778. CYP2C19 Supersomes, luciferin-H EGE luminescence, 30 min;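 active means CYP2C19 inhibition above a set limit at 5 µM in the primary screen, cut at about 50% in these data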;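 further: plate controls were negative control wells for no effect and 2.5 mM tranylcypromine positive control for full effect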
CYP2C19 activ: activators of human cytochrome P450 2C19; P33261; recombinant CYP2C19, luciferin-H EGE luminescence; active compounds read high; 0 = fully inhibited enzyme, 1 = untreated enzyme; activation factor at 5 µM; 96,000 tested, under 10 active; AID 1025;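 active means activation factor of at least 2 at 5 µM in the primary screen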;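 further: 0 = wells with 2.5 mM tranylcypromine and 1 = vehicle-only wells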
Starred values were filed as active, the others as inactive; nt = no result given. Rows were chosen to be rich in hits. Some 32% of all compounds tested hit in one or more screens of this group. Unless noted, no stated cut-off is given here; in the data, active means inhibition above about 30%; inactive means the rest.

SMILES | CYP2C9 inh | CYP2C9 act | PostGolgi yeast | PostGolgi ctrl | CYP2C19 inhib | CYP2C19 activ
COC(=O)c1ccc(S(=O)(=O)N2CCCC2)o1 | -4 | 1 | -5 | 4 | -7 | 1.1
CCCn1c(SCC(=O)Nc2ccccc2C(=O)OC)nc2c1c(=O)n(C)c(=O)n2C | 72* | 0.3 | -10 | 15 | 34 | 0.7
O=C(CC1COc2ccccc2O1)Nc1ccccn1 (configuration not stated) | 14 | 0.9 | 3 | 18 | 33 | 0.7
CS(=O)(=O)Nc1ccc(C(=O)NCc2cccnc2)cc1 | -17 | 1.2 | 0 | 31* | -9 | 1.1
C=CCn1c(=O)c2c3c(sc2n2c(Nc4ccc(C(=O)OCC)cc4)nnc12)CCCC3 | 36 | 0.6 | 2 | -4 | 23 | 0.8
O=C(CCCSc1nc2ccccc2[nH]1)Nc1nnc(-c2ccccc2)o1 | 52* | 0.5 | -3 | 4 | 42 | 0.6
COC(=O)c1c(NC(=O)c2nc3ncccn3n2)sc(C(=O)N(C)C)c1C | -6 | 1.1 | nt | nt | -10 | 1.1
Cc1ccc(-n2ccnc2SCC(=O)N(CC(C)C)C2CCS(=O)(=O)C2)c(C)c1 (configuration not stated) | 14 | 0.9 | 4 | -5 | 32 | 0.7
Cc1ccc(S(=O)(=O)Cn2nnnc2CN(Cc2ccco2)CC2CCCO2)cc1 (configuration not stated) | 91* | 0.1 | -2 | -2 | 84* | 0.2
CCOc1cc(C(=O)Nc2cccc3ncccc23)cc(OCC)c1OCC | 16 | 0.8 | 20 | 1 | 11 | 0.9
O=C(Nc1ccccc1)c1nnsc1S(=O)c1ccc(Cl)cc1 (configuration not stated) | 64* | 0.4 | 105* | 102* | -6 | 1.1
COc1ccc2nc(C(F)(F)C(F)(F)F)c(C#N)c(N)c2c1 | 26 | 0.7 | 2 | 19 | 2 | 1
CCn1c(SCC(=O)Nc2cc(OC)c(OC)c(OC)c2)nnc1-c1cccs1 | 52* | 0.5 | 6 | 11 | 19 | 0.8
CCOC(=O)c1ccc(N2C(=O)c3n[nH]c(C)c3C2c2ccc(OC)cc2)cc1 (configuration not stated) | 93* | 0.1 | 1 | 5 | 90* | 0.1
COc1ccc(F)cc1S(=O)(=O)NC1CCCCCC1 | 38 | 0.6 | -1 | 5 | 35 | 0.7
Clc1ccc2c(NCc3ccccn3)ncnc2c1 | 48 | 0.5 | -4 | -5 | 62* | 0.4
O=S(=O)(Nc1ccn(-c2ccccc2)n1)c1ccc(Br)cc1 | 99* | 0 | 0 | 20 | 72* | 0.3
N#Cc1cnc(SCC(=O)c2ccccc2)nc1N | 5 | 1 | -5 | 11 | 37 | 0.6
CCOc1cc(C(c2c(C)[nH][nH]c2=O)c2c(C)[nH][nH]c2=O)ccc1OC(=O)c1cccc([N+](=O)[O-])c1 | 54* | 0.5 | 1 | 2 | 41 | 0.6
O=[N+]([O-])c1cc(/C=N/O)ccc1SCc1ccccc1 | 26 | 0.7 | -6 | 4 | 20 | 0.8
CCOC(=O)CC(=O)CSc1nc2c(sc(=S)n2-c2ccccc2)c(=O)[nH]1 | 66* | 0.3 | -1 | 25 | 4 | 1
Clc1ccccc1OCCn1ccnc1 | 74* | 0.3 | -18 | -4 | 66* | 0.3
Cc1ccc(C(=O)c2coc3ccc(O)c(CN4CCN(C)CC4)c23)cc1 | -11 | 1.1 | 3 | 13 | 78* | 0.2
Cc1nc2ccc(NC3=NCCCCC3)cc2s1 | -3 | 1 | 3 | -7 | -3 | 1
Cn1c(O)c(C=NC(CC(N)=O)C(=O)O)c(=O)n(C)c1=O (configuration not stated) | -13 | 1.1 | 17 | 4 | 2 | 1
SMILES | CYP2C9 inh | CYP2C9 act | PostGolgi yeast | PostGolgi ctrl | CYP2C19 inhib | CYP2C19 activ
Cc1cc(C(=O)CN2C(=O)c3ccccc3C2=O)c(C)n1C1CC1 | -31 | 1.3 | -1 | 1 | 0 | 1
Cn1c(=O)n(C)c2cc(S(=O)(=O)NCc3ccccc3)ccc21 | -31 | 1.3 | -2 | 1 | 22 | 0.8
CC(=O)N1CCN=C1SCc1ccc(Cl)cc1 | 32 | 0.7 | 3 | 35* | 40 | 0.6
C=CCSc1nnc(-c2ccncc2)n1-c1ccc(OCC)cc1 | 54* | 0.5 | 5 | 31* | 99* | 0
CCC(CC)C(=O)NCCc1cc2cc(C)c(C)cc2[nH]c1=O | 63* | 0.4 | -6 | 5 | 28 | 0.7
CCOc1cc(/C=C2/SC(=Nc3ccccc3)N(Cc3cccnc3)C2=O)ccc1OCC#N | -1 | 1 | 5 | 0 | 13 | 0.9
CCC(C)Nc1nc(SC(C(C)=O)C(C)=O)nc(N(C)C)n1 (configuration not stated) | 62* | 0.4 | 3 | 17 | 52* | 0.5
CN1C(=O)/C(=C/c2ccccc2OCc2cccc(F)c2)NC1=S | 65* | 0.3 | -5 | 7 | -2 | 1
Cc1ccc(N=Nc2c(N)[nH]n3c(=O)c4c(nc23)CCCC4)cc1 | -13 | 1.1 | -1 | 25 | -12 | 1.1
NC(=O)c1ccccc1OCC(=O)NC12CC3CC(CC(C3)C1)C2 | -17 | 1.2 | -1 | 3 | 12 | 0.9
CCOC(=O)c1nnn(-c2nonc2N)c1-c1ccc(OCC)cc1 | 89* | 0.1 | 1 | 12 | 99* | 0
CCN1CCc2c(C#N)c(NCc3ccccc3)nc(N(CC)CC)c2C1 | 45 | 0.5 | -2 | 5 | 17 | 0.8
CC(=O)NC(CCS(C)(=O)=O)C(=O)Nc1cccc(C)c1C (configuration not stated) | -11 | 1.1 | 6 | -3 | -3 | 1
CCCCOC(=O)C1C2C=C[C@]3(CN(CCCOC)C(=O)[C@H]13)O2 (some centres not stated) | -3 | 1 | 3 | 7 | 0 | 1
OCCN(Cc1ccccc1)Cc1cccc(Cl)c1Cl | 76* | 0.2 | -1 | 17 | 93* | 0.1
Cc1ccccc1OCc1nnc2c3cnn(C)c3ncn12 | 1 | 1 | -9 | 34* | 41 | 0.6
CCOC(=O)C1C(=O)OC2(CCCCC2)C1C(=O)OCC (configuration not stated) | -11 | 1.1 | 4 | 4 | 25 | 0.7
COc1ccc(/C=C2\CCc3ccccc3C2=O)cc1OC | 53* | 0.5 | -3 | 23 | 30 | 0.7
Cc1noc(C)c1COC(=O)c1cc2c3ccccc3n(C)c2s1 | 81* | 0.2 | -7 | 37* | 57* | 0.4
COc1ccc(-c2cc(C(=O)OCC(=O)N(C)C)c3ccccc3n2)cc1 | 72* | 0.3 | -23 | 9 | 88* | 0.1
S=c1[nH]c2cc(Cl)ccc2s1 | 17 | 0.8 | 2 | 15 | 7 | 0.9
Cn1nc(-c2ccc(Cl)cc2)c2cc(C(=O)N3CCOCC3)sc21 | 17 | 0.8 | 10 | 10 | 34 | 0.7
O=C1c2ccccc2S(=O)(=O)N1Cc1cc(=O)n2ccsc2n1 | 5 | 0.9 | -1 | 9 | 6 | 0.9
O=C(O)CCSc1nc(C(F)(F)F)cc(=O)n1-c1ccccc1 | 12 | 0.9 | -14 | 30* | 2 | 1
CCc1ccc(NC(=O)CSc2nnc(Cc3cccn3C)n2-c2ccc(F)cc2)cc1 | 76* | 0.2 | -5 | 9 | 22 | 0.8
COc1ccc(OC)c(NC(=O)Cc2coc3cc(C)cc(C)c23)c1 | 55* | 0.4 | -9 | -3 | 75* | 0.2
